# Results published in PubChem BioAssay AID1359 (The Scripps Research Institute Molecular Screening Center, 2008).
# Hit rate of the full screen: of about 220,000 compounds, about 970 (0.44%) were called active. What follows is part of a selection rich in actives, with near analogues and random picks from the rest. A number with no mark means an inactive call. Cut-off read from the data, not from the text of the source: active = activation above about 27%; inactive = the rest.
# Biological target: Neuropeptide Y receptor type 2 (Homo sapiens) (UniProt P49146)
# Assay: human Y2 receptor positive modulation or activation – cell-based, primary screen (AID 1359);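 note: cells stimulated with NPY near EC25 plus isoproterenol at EC100; 0% = vehicle plus submaximal agonist and 100% = vehicle plus saturating agonist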
# Settings: cells expressing NPY-Y2, potentiator/agonist read-out; at 3.6 µM; active compounds read high
# Chain of Neuropeptide Y receptor type 2 (Homo sapiens) (P49146 whole entry, looked up): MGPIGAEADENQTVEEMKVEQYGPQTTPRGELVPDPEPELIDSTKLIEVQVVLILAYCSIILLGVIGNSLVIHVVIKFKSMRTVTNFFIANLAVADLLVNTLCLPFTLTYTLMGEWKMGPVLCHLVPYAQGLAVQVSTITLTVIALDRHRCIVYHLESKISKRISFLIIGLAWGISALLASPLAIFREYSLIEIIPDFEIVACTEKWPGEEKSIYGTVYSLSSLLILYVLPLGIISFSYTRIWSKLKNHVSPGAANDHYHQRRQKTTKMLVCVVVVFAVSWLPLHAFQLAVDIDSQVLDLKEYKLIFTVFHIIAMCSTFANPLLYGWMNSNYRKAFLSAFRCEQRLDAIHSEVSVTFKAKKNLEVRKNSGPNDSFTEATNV
row,Compound,activation
1,O=C1NC(c2ccc(-c3ccccc3[N+](=O)[O-])o2)C(C(=O)c2ccc(Cl)cc2)C(O)(C(F)(F)F)N1 (stereo not drawn),37.4% (active)
2,CCN(C(=O)COc1cccnc1[N+](=O)[O-])C1CCS(=O)(=O)C1 (stereo not drawn),-0.31%
3,CCOC(=O)C1=C(N)N2C(=O)C(C)SC2=C(C(=O)OCC)C1c1cc(OC)c(OC)c(OC)c1 (stereo not drawn),-1.02%
4,NC(=O)CCC(NS(=O)(=O)c1ccc(Cl)cc1)C(=O)NCc1ccccc1Cl (stereo not drawn),10%
5,CCNS(=O)(=O)c1ccc(NC(=O)Nc2cccc(C(F)(F)F)c2)cc1,24.5%
6,CC(C)OP(=O)(OC(C)C)C(Nc1ccccc1)c1cccc([N+](=O)[O-])c1 (stereo not drawn),-1.74%
7,CN(C)S(=O)(=O)c1ccc(NC(=O)COC(=O)c2n[nH]c3ccccc23)cc1,32.2% (active)
8,COC(=O)c1ccc(COc2ccc(/C=N/NC(=O)C(=O)Nc3ccc(OC)cc3)cc2OC)o1,-3.63%
9,CCOC(=O)c1c(C)nn(-c2ncccc2NC(=O)CCC(=O)O)c1C,2.97%
10,O=C(NC1C2CC3CC(C2)CC1C3)c1ccc(N2CCNCC2)c([N+](=O)[O-])c1 (stereo not drawn),29.4%
11,CCCCCCCC1(C)NC(=O)N(CC(=O)Nc2cc(C)on2)C1=O (stereo not drawn),8.45%
12,Cc1ccc(C)c2c1cc(C)c1nnc(SCC(=O)Nc3cccc(C(=O)O)c3)n12,-10%
13,CCOC(=O)/C(=C\c1ccc([N+](=O)[O-])cc1)C(=O)c1cc(C(C)=O)c(Nc2ccccc2)s1,-2.39%
14,Cc1cccc(C)c1NC(=O)C(c1ccccc1)N1CC(=O)Nc2ccccc21 (stereo not drawn),-1.44%
15,Cc1cccc(C)c1NC(=O)C1(C)c2cccc[n+]2CC(=O)N1Cc1cccs1 (stereo not drawn),-2.7%
16,CSc1nnc(SCc2nc3sc(C(=O)O)c(C)c3c(=O)[nH]2)s1,1.67%
17,NC(=O)c1ccc(N2CCOCC2)nc1,-10.3%
18,O=C(Nc1ccccc1)Nc1ccc(C(F)(F)F)cn1,4.92%
19,OC(COc1cccc2ccccc12)CN1CCN(c2ccccn2)CC1 (stereo not drawn),58.3% (active)
20,Cc1cccc(-c2nc3c(c(SCC(=O)N4CCOCC4)n2)CCCC3)c1,-7.06%
21,COc1ccc2nc(NC(=O)NC3CCCCC3)sc2c1,42.1% (active)
22,CCOC(=O)C(Sc1ncc(C#N)c(N)n1)C(C)C (stereo not drawn),41.9% (active)
23,Cc1ccccc1CSc1nnc(-c2ccccc2)c(=O)[nH]1,-5.69%
24,NC(=O)C1(N2CCCCC2)CCN(C(=S)Nc2ccc(Cl)cc2)CC1,4.89%
25,COc1ccc2nc(Nc3nc4ccc(NC(C)=O)cc4s3)sc2c1,-3.69%
26,C#CCOCCOCCOCCNc1nc(N2CCN(C(=O)C(Cc3ccc(O)cc3)n3cc(C(N)CC(C)C)nn3)CC2)nc(N2CCN(C(=O)C(Cc3ccc(O)cc3)n3cc(C(N)C(C)CC)nn3)CC2)n1 (stereo not drawn),-7.8%
27,CC(=O)C1C(c2cccc(Oc3ccccc3)c2)NC(=O)NC1(O)C(F)(F)F (stereo not drawn),6.91%

row,Compound,activation
1,COc1ccccc1NC(=S)N1CCC(NC(=O)C23CC4CC(CC(C4)C2)C3)CC1,1.71%
2,N/C(=N\S(=O)(=O)c1cc(C(F)(F)F)cc(C(F)(F)F)c1)c1cccs1,46% (active)
3,NC(=O)C1(N2CCCCC2)CCN(C(=O)c2ccc(C#Cc3ccccc3)o2)CC1,66.2% (active)
4,COc1ccc(NS(=O)(=O)c2cc(NC(=O)CC(=O)c3ccc([N+](=O)[O-])cc3)ccc2C)cc1,-11.2%
5,N#C/C(=C\N1CCOCC1)S(=O)(=O)c1ccc(Cl)cc1,8.91%
6,COc1ccc2[nH]c(=S)cc(C)c2c1,-28%
7,Cc1ccc(S(=O)(=O)N(Cc2ccc(Cl)cc2)c2ccccc2C(=O)NCc2cccnc2)cc1,-13.3%
8,O=C(Nc1ccc(N2CCOCC2)nc1)c1c(F)cccc1F,-10.2%
9,C=Cn1c(C(=O)O)ccc1-c1ccc(OC)cc1,-9.57%
10,O=C(CSc1ncnc2scc(-c3ccccc3)c12)NCc1ccc2c(c1)OCO2,-18.5%
11,O=C1c2ccccc2C(=O)c2c1cccc2N1CCN(CCO)CC1,7.55%
12,CC(=O)N(CCCN(C)C)c1nc2ccc(C)cc2s1,-1.74%
13,COCCCNC(NC(=O)c1ccc(C)cc1)C(Cl)(Cl)Cl (stereo not drawn),15.8%
14,CC1CCc2sc(C(=O)N/N=C/C3CCCCC3)cc2C1 (stereo not drawn),4.14%
15,COc1cc(NC(=O)c2cccnc2SC)cc(OC)c1,6.08%
16,COc1ccc2nc(NC(=O)c3ccc(Br)s3)sc2c1,11.8%
17,Cn1nc(C(C)(C)C)c(NC(=O)c2sccc2Cl)c1C(C)(C)C,-3.45%
18,Cc1ccc(NC(=O)C(=O)NCc2ccc(/C=N/NC(=O)c3c(C)nc4cc(C)ccn34)o2)cc1,12.4%
19,CC(=O)NCC(O)c1ccc([N+](=O)[O-])cc1 (stereo not drawn),7.64%
20,O=C(Nc1nncs1)c1ccccc1NS(=O)(=O)c1cccs1,-3.36%
21,CC(=O)OC(C(=O)NCCc1ccccc1)c1cccnc1 (stereo not drawn),-16.8%
22,CC(Nc1ccccc1)c1cccnc1 (stereo not drawn),40.2% (active)
23,CCCCC(=O)Nc1cc(C)c2c(=O)oc3ccccc3c2n1,1.67%
24,O=C(Nc1cccc(S(=O)(=O)N2CCCCC2)c1)c1ccc2c(c1)OCO2,1.87%
25,Cc1c(Cl)cccc1NC(=O)CSc1ccc(-c2cccnc2)nn1,2.4%
26,Cc1nn(CCOc2ccc(Br)cc2)c(C)c1[N+](=O)[O-],14.5%
